Bioassay records (PubChem BioAssay)
Compounds with a hit are over-represented: about 3.4% of the library has one in this group of screens.
GCN5L2 inh: blocks human GCN5L2 histone acetyltransferase; Q92830; GCN5L2 HAT assay, ThioGlo1 CoA-SH fluorescence; Potency, µM (series often up to 58.9 µM), inactives show at the top dose activity change, negative = inhibition, usual class: inhibitors; hit rate 0.21% among 390,000; AID 504327; further: on the % scale 0 is the no-effect control and ±100 the full control effect
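Preincubate 20nM GCN5L2 with compound 15 min, RT → add 50uM ThioGlo1 + 75uM H3(1-25) + 70uM acetyl-CoA → read fluorescence 0 and 20 min. Primary qHTS; fluorescent artifacts likely.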
PKM2 act: increases activity of human pyruvate kinase M2 | purified PKM2, Kinase-Glo ATP luminescence, activation; response scale: 0% is enzyme alone, no compound | Potency, µM (titrated, usually from 57.5 µM), without a hit: at the top dose activation, actives largely listed as activators | P14618 | hit rate 0.34% among 260,000; further: on the % scale 0 is the no-effect control and ±100 the full control effect; nearly all actives have a fitted effect of over 55% in size
Target sequence (P14618 whole entry, looked up): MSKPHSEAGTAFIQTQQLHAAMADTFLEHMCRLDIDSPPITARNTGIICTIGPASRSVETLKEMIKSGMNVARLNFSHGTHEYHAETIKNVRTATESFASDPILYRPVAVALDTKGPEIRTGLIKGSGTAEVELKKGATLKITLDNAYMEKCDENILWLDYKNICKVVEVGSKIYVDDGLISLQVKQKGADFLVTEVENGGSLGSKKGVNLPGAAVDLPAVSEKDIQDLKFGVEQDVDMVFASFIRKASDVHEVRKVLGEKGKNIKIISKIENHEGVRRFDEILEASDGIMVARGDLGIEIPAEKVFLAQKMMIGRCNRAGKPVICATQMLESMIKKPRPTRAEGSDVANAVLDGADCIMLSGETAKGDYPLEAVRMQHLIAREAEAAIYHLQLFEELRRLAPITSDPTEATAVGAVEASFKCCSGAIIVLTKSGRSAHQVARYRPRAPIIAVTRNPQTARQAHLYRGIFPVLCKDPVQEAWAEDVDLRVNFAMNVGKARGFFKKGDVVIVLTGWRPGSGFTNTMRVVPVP
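Kinase-Glo luminescence reports ATP generated from ADP (0.1 mM) and PEP (0.5 mM) by purified hPK-M2 after 1 h at room temperature, pH 7.2 imidazole buffer; intermediate enzyme activity allows detecting inhibitors and activators.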
PLK1 PBD inh: PLK1 (human) polo-box domain binding inhibition. Potency, µM, for the others: max response, negative = inhibition, usual class: inhibitors. P53350. AID 720504. hit rate 2.8% among 360,000. Plk1 PBD binding of FITC phosphopeptide, fluorescence polarization; further: series mostly up to about 57 µM; on the % scale 0 is the no-effect control and ±100 the full control effect; nearly all actives have a fitted effect of over 65% in size
GLS inh: blocks human kidney-isoform glutaminase activity; O94925; hit rate 0.21% among 410,000; GLS enzymatic activity, qHTS titration; Potency, µM (series often up to 45.5 µM), for inactives: at the top dose activity change, negative = inhibition, actives largely listed as inhibitors; further: on the % scale 0 is the no-effect control and ±100 the full control effect
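Human kidney-isoform GLS in 45 mM KH2PO4 pH 8.2, 0.02% Tween-20, with compound, started with 1mM L-Glutamine (added stock). Glutamate oxidase/HRP/Amplex red coupled fluorescence read at start and after 30 min at RT.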
Mito fusion yeast: mitochondrial division inhibition or fusion activation; S. cerevisiae fusion-defective mutant growth rescue, CellTiterGlo 48 h; Potency, µM (top dose mostly 46.1 µM), inactives show at the highest dose growth rescue (activation), actives largely listed as activators; hit rate 0.23% among 320,000; further: % of control where 0% means no effect; nearly all actives have a fitted effect of over 45% in size
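Temperature-sensitive fusion-defective S. cerevisiae (e.g. fzo1-1, mgm1-5) were grown with compound in YPEG medium (3% ethanol, 3% glycerol) for 48 hours at 37C. Growth rescue was measured as viability by CellTiterGlo luminescence after 10 minutes at ambient.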
VDR inhibitor: vitamin D3 receptor (human) inhibition. P11473. VDR-SRC2-3 peptide fluorescence polarization, 2 h. Potency, µM, for the others: max response, negative = inhibition, most hits filed as inhibitors. hit rate 0.93% among 400,000; further: on the % scale 0 is the no-effect control and ±100 the full control effect
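Inhibition of the VDR/SRC2-3 peptide interaction is quantified by fluorescence polarization. Compounds (23 nl, pintool) incubate with the reagents for 2 hours at ambient room temperature.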
Starred values were filed as active, the others as inactive; ? = inconclusive; . = not tested or not shown; [ ] = another dose, or the depositor's remark. The call rests on the fitted dose curve; in most records, active means well fitted curve in the direction sought with a large enough effect; inconclusive means small, poorly fitted or top-dose-only effect, or another doubt; inactive means no such curve, though single readings can be large; an effect the other way counts as inactive or inconclusive. Potency means the concentration at half of the fitted maximal effect.

SMILES	GCN5L2 inh	PKM2 act	PLK1 PBD inh	GLS inh	Mito fusion yeast	VDR inhibitor
Cc1ccc(SCC(c2ccccc2)N2CCN(CCc3ccccc3)CCC2=O)cc1 (stereo not drawn)	.	.	.	.	.	-14.7%
COc1ccccc1NS(=O)(=O)c1cc(N2Cc3ccccc3C2=N)ccc1N1CCOCC1	-4.4%	-6.0%	21.2µM*	-13.9%	-1.8%	-5.9%
O=C(Oc1cccc(Oc2ccccc2)c1)N1CCOCC1	-6.4%	-9.3%	-5.2%	17.6%	-9.0%	-1.0%
CCCCCCCC/C=C\C/C=C\C/C=C\CCCC(=O)O	-8.1%	.	.	.	.	-1.8%
CCOc1ccc(NC(=O)c2c(NC(=O)c3ccccc3Br)sc3c2CCC(C)C3)cc1 (stereo not drawn)	?	.	.	-11.9%	.	39.8µM*
CCc1ccc2nc(NC(=O)c3ccc(N4C(=O)CCC4=O)cc3)sc2c1	4.1%	-5.1%	2.5%	12.4%	3.6%	5.5%
Cc1cc(=O)c2c(O)c3c(O)cc(O)c4c5c(O)cc(O)c6c(O)c7c(=O)cc(C)c8c1c2c(c34)c(c65)c78	17.8µM*	.	.	.	.	?
COc1ccc(S(=O)(=O)N2CCc3cc(OC)c(OC)cc3C2)cc1	-16.2%	7.94µM*	-16.9%	2.1%	-5.9%	5.2%
Cc1nc(CNS(=O)(=O)c2cccc(F)c2)cs1	0.8%	-2.4%	-7.5%	0.6%	12.1%	-3.2%
COc1cccc(C2Nc3ccc4ccccc4c3C3=C2C(=O)CC(C)(C)C3)c1OCC(=O)O (stereo not drawn)	-19.1%	-4.5%[11.5 µM]	-6.1%	12.6µM*	3.0%	-6.0%
O=C(O)CCCCCCCCCCCc1ccccc1	?	8.3%	23.8µM*	7.6%	2.2%	-12.6%
COc1cc(C(=O)Oc2c(OC)cc(C(=S)N3CCOCC3)cc2OC)cc(OC)c1OC	-2.9%	0.4%	-1.2%	-2.6%	3.7%	-0.9%
COc1ccc(/C=N/Nc2nc(=O)[nH]nc2C)cc1[N+](=O)[O-]	-0.5%	-24.5%	-7.7%	-17.7%	-2.7%	0.2%
COc1ccc2oc(-c3cccc(NC(=O)c4cc([N+](=O)[O-])ccc4N4CCOCC4)c3)nc2c1	-5.9%	.	.	-15.0%	.	-12.5%
CCCCCCSC1=C(C#N)C(=O)NC2(CCCCC2)S1	-26.5%	-0.1%	26.7µM*	31.8%	5.3%	?
COc1ccc(C(=O)Nc2ccnn2C2CCN(Cc3cnn(C)c3)CC2)cc1	-1.9%	-1.5%	26.7µM*	7.8%	4.0%	-15.2%
COc1ccc(C(=S)N2CCN(c3ccccc3C)CC2)cc1	-12.9%	-6.1%	21.2µM*	-1.4%	4.9%	-24.3%
CC(=O)Nc1ccc(S(=O)(=O)N(C)CC(=O)OCC(=O)c2ccc[nH]2)cc1	-3.5%	.	-5.2%	4.4%	.	-1.3%
NC(=O)c1cc[n+](CC2=C(C(=O)O)N3C(=O)[C@@H](NC(=O)C(c4ccccc4)S(=O)(=O)[O-])[C@H]3SC2)cc1 (stereo partly drawn)	0.0%	0.2%	4.74µM*	0.794µM*	-0.3%	-22.4%
NC(=O)CC(NC(=O)Cc1ccc(Br)cc1)c1ccc(NCCc2ccc(F)cc2)c([N+](=O)[O-])c1 (stereo not drawn)	7.7%	?	9.0%	-7.2%	4.1%	14.7%
CCOc1ccc(C2=CSC3=NCCN23)cc1[N+](=O)[O-]	26.4%	.	-7.9%	-17.8%	-57.6%	-25.1%
CN(C)c1ncc2nc(-c3ccccc3)c(=O)n(C)c2n1	-20.8%	.	.	.	.	-4.8%
Clc1ccc(Cn2nc(-c3ccccc3)nc2-c2ccccc2)cc1	-5.6%	-1.4%	23.8µM*	0.1%	-0.9%	-28.8%
Cc1cc(NS(=O)(=O)c2ccc(NC(NC(=O)C(C(F)(F)F)C(F)(F)F)(C(F)(F)F)C(F)(F)F)cc2)no1	1.0%	2.9%	5.97µM*	13.8%	-10.1%	?
COc1cc(-c2nc(=S)[nH][nH]2)cc(OC)c1OC	?	0.1%	-15.8%	-29.1%	6.7%	50.1µM*
COC(=O)c1sc(NC(=O)c2ccco2)c(C#N)c1C	-4.3%	-0.2%	23.8µM*	9.5%	-0.4%	4.6%
CC(C)N1C(=O)/C(=C/c2nc3ccccc3c(=O)n2-c2ccccc2)c2ccccc21	-5.0%	19.2%	-9.7%	-2.2%	24.4%	70.8µM*
CCOCCCNS(=O)(=O)c1ccc(NC(=O)c2ccc(OC)c([N+](=O)[O-])c2)cc1	-2.0%	-2.0%	3.36µM*	-5.3%	-6.8%	?
